Assay [1] can be described thus: NFkB reporter suppression in cystic fibrosis bronchial cells – cell-based, uHTS hits, panel, cytotoxicity readout, dose response (AID 624344). The note with it: CF bronchial epithelial cells, PAF-induced NFkB reporter inhibition, with PAF, run 1; at 79 µM (top of the series) unless noted.
Experiment in assay [2]: as above
The note with it: CF bronchial epithelial cells, PAF-induced NFkB reporter inhibition, with PAF, run 2; at 79 µM (top of the series) unless noted.

Each structure is given as a SMILES string.

Consider `COc1cccc(-c2ccc3ncnc(NCc4cc(C)cs4)c3c2)c1`, for which the inhibition worked out at 106% in assay [1] and 116% in assay [2].

Turning to `C=CCn1cnc2c(c1=O)c1nc3ccccc3nc1n2/N=C/c1cc(OC)c(OC)c(OC)c1`, the inhibition is 109% in assay [1] and 102% in assay [2].

For `O=C(O)/C=C/c1ccc2c(-c3ccccc3)onc2c1`, the inhibition in assay [1] is 113%; in assay [2], 105%.

Turning to `CC(=O)Nc1ccc(NC(=O)COC(=O)c2c3c(nc4ccccc24)CCN(Cc2ccccc2)C3)cc1`, the inhibition in assay [1] is 92.5%; in assay [2], 89.8%.

With `CC(=O)Nc1ccc(Nc2nc(-c3sc(NC(C)=O)nc3C)cs2)cc1`, the inhibition in assay [1] came to 103%; in assay [2], 110%.

With `CCSc1nsc(NC(=O)Nc2cccc(OC)c2)n1`, the values for the inhibition in assay [1] and in assay [2] were 102% and 113%, respectively.

Regarding `O=c1[nH]c(C2CCN(S(=O)(=O)c3ccc4c(c3)OCCO4)CC2)nc2c1nnn2Cc1c(F)cccc1Cl`, the inhibition in assay [1] came out at 93%; in assay [2], 101%.

As for `Cc1cccc(C(=O)N2[C@@H](C(C)C)COc3cc(Br)ccc3S2(=O)=O)c1`, the inhibition was found to be 102% in assay [1] and 93.6% in assay [2].

For `COc1ccc(-n2ncc3c(N4CCN(Cc5ccccc5)CC4)ncnc32)cc1`, the values for the inhibition in assay [1] and in assay [2] were 113% and 102%, respectively.

Turning to `O=C(N/N=C/c1ccccc1)c1[nH]c2ccc(Br)cc2c1-c1ccccc1`, the results for the inhibition in assay [1] and in assay [2] were 76.6% and 79.5%, respectively.

Take `Cc1cccc(NS(=O)(=O)c2ccc(-c3cnc(C4CC4)o3)cc2)c1C`: the inhibition is 105% in assay [1] and 107% in assay [2].

`CCC1=Nc2cc(C(=O)NCc3ccco3)ccc2Sc2ccc(C)cc21`: the inhibition in assay [1] amounted to 99.5%; in assay [2] it was 92.2%.

With `CCc1cc(-c2[nH]ncc2-c2ccc(OC)cc2)c(O)cc1O`, the inhibition in assay [1] stood at 115%; in assay [2] it was 104%.

For the molecule `O=C(Nc1ccccc1)Nc1ncc([N+](=O)[O-])s1`, the inhibition in assay [1] was 108%; in assay [2] it was 96.7%.

As to `Nc1nc(/C=C/c2cccnc2)nc(-c2ccccc2O)n1`, the values for the inhibition in assay [1] and in assay [2] were 100% and 110%, respectively.

Turning to `CCCc1nc(Cl)c(C#N)c2c1CCCC2`, the inhibition in assay [1] was 97.8%; in assay [2], 98.1%.

`C=C(C)[C@@H]1CCC2(C(=O)O)CC[C@]3(C)[C@H](CC[C@@H]4[C@@]5(C)CCC(=O)C(C)(C)[C@@H]5CC[C@]43C)[C@@H]12` (stereo partly specified): the results for the inhibition in assay [1] and in assay [2] were 86.7% and 102%, respectively.

As for `COc1ccc(-c2csc3ncnc(NCCN4CCOCC4)c23)cc1`, the values for the inhibition in assay [1] and in assay [2] were 112% and 100%, respectively.

As for `CC1=C(C(=O)OCc2ccc3c(c2)OCO3)C(c2cccc([N+](=O)[O-])c2)NC(=O)N1` (stereo unspecified), the values for the inhibition in assay [1] and in assay [2] were 79.1% and 92.2% [at 19.8 µM], respectively.

As to `Cc1c(C(=O)OCC(C)C)[nH]c2c1C(=O)CC(c1ccco1)C2` (stereo unspecified), the results for the inhibition in assay [1] and in assay [2] were 97.4% and 61.5%, respectively.

`CCCCCCCCCc1nc2sc3c(c2c(=O)n1NC(=O)c1ccc([N+](=O)[O-])cc1)CC(C)(C)OC3`: the inhibition in assay [1] was 80.5%; in assay [2] it was 115%.

As to `COc1cc(O)cc2cc3c(c(O)c12)C(=O)CC(C)(O)O3` (stereo unspecified), the inhibition in assay [1] was found to be 99.9%; in assay [2], 108%.

`CN(C)/C=C/C(=O)c1ccc2noc(-c3ccccc3)c2c1`: the inhibition worked out at 118% in assay [1] and 105% in assay [2].

In the case of `CC[C@H](CO)Nc1nc(Nc2cccc(Cl)c2)c2ncn(C(C)C)c2n1`, the inhibition worked out at 106% in assay [1] and 108% in assay [2].

As for `COc1ccc(-n2nc(C(=O)NCC(=O)Nc3cc(OC)c(OC)c(OC)c3)c3ccccc3c2=O)cc1OC`, the inhibition in assay [1] was 102%; in assay [2], 101%.

As to `O=C(c1nnsc1S(=O)(=O)c1ccc(Cl)cc1)N1CCOCC1`, the inhibition amounted to 96% in assay [1] and 85.4% in assay [2].

On to `COc1ccc(OC)c(Nc2ncnc3ccc(Br)cc23)c1`, for which the inhibition was determined as 98.3% in assay [1] and 97.5% in assay [2].

On to `CCN(c1ccc(OC)cc1)c1ncnc2nc[nH]c12`, for which the inhibition was found to be 108% in assay [1] and 98% in assay [2].

As to `COc1cc2oc(=O)cc(-c3ccc(-c4ccc(N(C)C)cc4)cc3)c2c(OC)c1OC`, the inhibition amounted to 54.9% in assay [1] and 69.4% in assay [2].

As for `O=S(=O)(CC(CN1CCCC1)N1CCCC1)c1ccc2ccccc2c1` (stereo unspecified), the inhibition is 96.4% in assay [1] and 92.7% in assay [2].

As for `C=C1C(=O)[C@]23C[C@H]1CCC2[C@]1(C)C(=O)CC[C@@](C)(C(=O)O)C1C[C@@H]3O` (stereo partly specified), the inhibition in assay [1] came to 98.9%; in assay [2] it was 89.8%.

On to `COc1ccc(Nc2nccc(-c3cccc(N)c3)n2)cc1`, for which the inhibition in assay [1] came to 103%; in assay [2], 117%.

As for `O=S(=O)(Nc1ccc(Cl)cc1NS(=O)(=O)c1ccccc1)c1ccccc1`, the inhibition in assay [1] amounted to 114%; in assay [2], 85.8%.

For `Fc1cccc(Cl)c1/C=N/Nc1c(Cl)cncc1Cl`, the inhibition was found to be 101% in assay [1] and 104% in assay [2].

Take `Cc1nc2c(O)c3c(c(O)c2nc1C)C1C=CC3CC1`: the results for the inhibition in assay [1] and in assay [2] were 114% and 103%, respectively.

Turning to `Cc1ccc2c(c1)C(=O)C(=O)N2Cc1ccc(C(F)(F)F)cc1`, the inhibition is 111% in assay [1] and 100% in assay [2].

In the case of `O=C1OC(c2ccccc2)(c2cc(Br)ccc2O)c2ccccc21` (stereo unspecified), the inhibition in assay [1] is 105%; in assay [2], 116%.

For `CCN1CCN(Cc2ccc(NC(=O)c3ccc(C)c(NC(=O)N4CCNC4=O)c3)cc2C(F)(F)F)CC1`, the inhibition in assay [1] is 103%; in assay [2], 119%.

Consider `CCOC(=O)/C=c1/s/c(=C\c2c(OC)ccc3ccccc23)c(=O)n1CC(=O)NCC1CCCO1` (stereo unspecified), for which the inhibition in assay [1] is -195%; in assay [2], 46.6% [at 39.5 µM].

Regarding `CC(=O)c1c(O)cc2c3c1OC(C)(C)C1CCC(C)(CC31)O2` (stereo unspecified), the inhibition in assay [1] amounted to 111%; in assay [2], 99%.

For the molecule `COC(=O)N1C(=O)[C@@](c2ccccc2)(C(C)C)N1C(=O)OC`, the figures for the inhibition in assay [1] and in assay [2] were 107% and 104%, respectively.

In the case of `Cc1ccc2occ(/C=N/NC(=O)c3ccccc3Br)c(=O)c2c1`, the values for the inhibition in assay [1] and in assay [2] were 94.7% and 114%, respectively.

Consider `COc1cccc(-c2ccc3ncnc(NCc4ccc5c(c4)OCO5)c3c2)c1`, for which the inhibition in assay [1] was 97.6%; in assay [2], 113%.

The inhibition is the change of the read-out against control, counted positive when it falls.

Values taken from PubChem BioAssay.
